APEX1 inh: qHTS Assay for Inhibitors of the Human Apurinic/apyrimidinic Endonuclease 1 (APE1). recombinant APE1, TAMRA/BHQ-2 abasic DNA cleavage fluorescence. DNA repair nuclease/redox regulator APEX1 (Homo sapiens), P27695. 350,000 compounds, 0.35% hits. Potency, µM (highest dose often 65.8 µM), inactives show at the highest dose activity change, negative = inhibition, usual class: inhibitors;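 further: plate controls were vehicle for no effect and reference inhibitor for full effect; nearly all actives have a fitted effect of over 55% in size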
Target sequence (P27695 whole entry, looked up): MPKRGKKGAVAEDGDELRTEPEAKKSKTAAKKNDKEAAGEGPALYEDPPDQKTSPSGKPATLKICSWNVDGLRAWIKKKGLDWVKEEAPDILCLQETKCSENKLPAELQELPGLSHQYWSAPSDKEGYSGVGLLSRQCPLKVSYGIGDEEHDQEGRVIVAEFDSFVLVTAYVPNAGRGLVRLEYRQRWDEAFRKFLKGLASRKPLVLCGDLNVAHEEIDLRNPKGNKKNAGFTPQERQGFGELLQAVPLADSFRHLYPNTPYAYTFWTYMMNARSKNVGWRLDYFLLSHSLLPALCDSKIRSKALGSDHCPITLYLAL
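Compound pre-exposure to 0.75 nM APE1, 15 min at ambient temperature. Reaction initiated with 50 nM TAMRA/BHQ-2 THF substrate, read immediately in kinetic mode, 525 nm excitation, 598 nm emission.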
WRN helicase inh: qHTS for Inhibitors of WRN Helicase; Bifunctional 3'-5' exonuclease/ATP-dependent helicase WRN (Homo sapiens), Q14191; WRN helicase unwinding, fluorescent forked duplex, kinetic; Potency, µM (top dose mostly 114 µM), inactives show top-dose activity change, negative = inhibition, usual class: inhibitors; 360,000 compounds, 0.46% hits; further: nearly all actives have a fitted effect of over 55% in size
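Screening of the MLSMR collection measured strand separation of a quenched forked DNA duplex (100 nM) by 20 nM WRN with 2 mM ATP, all final. Compounds were preincubated with enzyme 15 min at room temperature.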
BLM helicase inh: qHTS Assay for Inhibitors of Bloom's syndrome helicase (BLM); 350,000 compounds, 0.2% hits; Potency, µM (doses to about 56.1 µM), for the others: at the top dose activity change, negative = inhibition, hits mostly inhibitors; recombinant BLM DNA unwinding, fluorescence dequenching; RecQ-like DNA helicase BLM (Homo sapiens), P54132;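 further: plate controls were vehicle for no effect and no enzyme for full effect; nearly all actives have a fitted effect of over 35% in size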
RECQ1 inh-1: qHTS Assay for Inhibitors of RecQ-Like Dna Helicase 1 (RECQ1); RECQ1 DNA unwinding, red fluorescence kinetic read; ATP-dependent DNA helicase Q1 (Homo sapiens), P46063; Potency, µM (highest dose often 57.3 µM), for inactives: top-dose activity, negative = inhibition, hits mostly inhibitors; AID 2549, 2010; 240,000 compounds, 0.54% hits;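 further: plate controls were vehicle for no effect and no enzyme for full effect; nearly all actives have a fitted effect of over 30% in size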
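50 nM RECQ1T1 preincubated 15 min with compound in Tris pH 8.0 buffer with MgCl2, DTT, Tween-20 and 2.5 ug/ml poly(dI-dC); started with 200 nM TAMRA/BHQ-2 forked duplex and 2 mM ATP. Unwinding read as fluorescence (525/598 nm), two reads 2 h apart.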
L3MBTL1 inh: qHTS Assay for the Inhibitors of L3MBTL1; Potency, µM (series often up to 57.1 µM), for inactives: at the highest dose activity, negative = inhibition, actives largely listed as inhibitors; AlphaScreen L3MBTL1–H3K9me1 peptide binding; Lethal(3)malignant brain tumor-like protein 1 (Homo sapiens), Q9Y468; 230,000 compounds, 0.66% hits; further: nearly all actives have a fitted effect of over 60% in size
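First, the protein-peptide complex forms for 30 min at room temperature (L3MBTL1 50 nM, biotinylated H3K9me1 peptide 75 nM). Next, compounds are pin-transferred and incubated 30 min. Finally, AlphaScreen beads are added and read after 30 min.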
RECQ1 conf: Confirmation qHTS Assay for Inhibitors of RecQ-Like Dna Helicase 1 (RECQ1). 610 compounds, 28% hits. shares compounds with RECQ1 inh-1. RECQ1 helicase DNA unwinding, fluorescence. Potency, µM (series often up to 229 µM), for the others: at the highest dose activity change, negative = inhibition, actives largely listed as inhibitors; further: nearly all actives have a fitted effect of over 45% in size
ADP FP counter: Counterscreen for RECQ1 Inhibitors: ADP Fluorescence Polarization Displacement Assay; shares compounds with RECQ1 inh-1; ADP fluorescence polarization displacement counterscreen; Potency, µM (series often up to 228 µM), for the others: top-dose activity change, negative = inhibition, usual class: inhibitors; 530 compounds, 27% hits; AID 2711, 2010; further: nearly all actives have a fitted effect of over 45% in size
RECQ1 inh-2: Confirmation qHTS Assay for Inhibitors of RecQ-Like Dna Helicase 1 (RECQ1) - Round 2 Cherry Picks; recombinant RECQ1 DNA unwinding, red fluorescence; Potency, µM (series often up to 119 µM), for the others: at the top dose activity, negative = inhibition, hits mostly inhibitors; shares compounds with RECQ1 inh-1; 1,100 compounds, 15% hits; AID 504841, 2011; further: nearly all actives have a fitted effect of over 50% in size
The depositor's hits bear a star; i = inactive; ? = inconclusive; . = not tested or not shown; ! = not confirmed by another sample; [ ] = another dose, or the depositor's remark. Compounds with a hit are over-represented: about 0.92% of the library has one in this group of screens. The call rests on the fitted dose curve; in most records, active means well fitted curve in the direction sought with a large enough effect; inconclusive means small, poorly fitted or top-dose-only effect, or another doubt; inactive means no such curve, though single readings can be large; an effect the other way counts as inactive or inconclusive. Unless noted, on the % scale 0 is the no-effect control and ±100 the full control effect; potency means the concentration at half of the fitted maximal effect.

SMILES	APEX1 inh	WRN helicase inh	BLM helicase inh	RECQ1 inh-1	L3MBTL1 inh	RECQ1 inh-2	others
Cc1ccc(-c2ccc(/C=N\NC(=O)c3cc4c(ccc5ccccc54)o3)o2)cc1[N+](=O)[O-]	0.8%	-15.6%	-4.0%	i	8.2%	.
CC(C)(C)n1ncc2c(=O)n(Cc3ccc([S+](=O)([O-])N4CCOCC4)cc3)cnc21	-0.4%	.	.	.	.	.
O=C(Nc1ccc(-c2nc3ccc(NC(=O)c4cccs4)cc3[nH]2)cc1)c1cccs1	?	-22.9%[57.1 µM]	-5.5%	?	.	?
CC1=NN(c2ccc(Cl)c(C(=O)O)c2)C(=O)C1	?	?	-10.0%	9.1%	?	.
COc1ccccc1-n1c(SCC(=O)Nc2ccccc2C)nc(O)cc1=O	1.6%	-13.2%[57.1 µM]	-16.2%	10µM*	-1.1%	-7.0%	RECQ1 conf=11.4%[114 µM];ADP FP counter=12.1%[91.9 µM]
C[n+]1cccc2c(Br)ccc([O-])c21	-10.7%	-11.5%[11.6 µM]	20µM*	31.6µM*	?	-12.2%
COc1ccc(C(=O)Nc2cccnc2)cc1	-7.1%	-0.7%	0.4%	-5.7%	.	.	RECQ1 conf=6.3%;ADP FP counter=?
O=C(Nc1ccc(F)cc1)C(c1ccccc1)N1CCN(CC(=O)N2CCOCC2)CC1 (stereo unspecified)	15.7%	-2.7%	.	.	-2.7%	.
O=C1C=CC2=C3c4cc(O)c(O)cc4C[C@@]3(O)COC2=C1	12.6µM*	.	-16.7%	20µM*	.	25.1µM*
COc1ccc(N(CC(=O)N2c3ccccc3CC2C)S(=O)(=O)c2c(C)noc2C)cc1 (stereo unspecified)	7.9%	-2.5%	-15.1%	?	-8.6%	-17.8%
COCCCNc1nc(SCc2ccccc2)nc2sc3c(c12)CCC3	0.0%	-11.3%	-9.0%	-10.0%	-4.5%	.
CCC1=NN2C(=N)/C(=C\c3cccn3-c3ccc(Cl)cc3)C(=O)N=C2S1	1.1%	-23.0%	-13.5%	-3.2%	.	.
CCCCCCCCCCCC1=C(O)C(=O)C=C(O)C1=O	?	-1.5%	-6.5%	-11.9%	.	.
O=C(O)/C=C/c1cn(-c2ccccc2)nc1-c1cccc([N+](=O)[O-])c1	3.1%	-1.5%	0.1%	i	1.5%	.
COc1ccc(-c2coc3c(C)c4oc(=O)c(CCC(=O)O)c(C)c4cc23)cc1	-21.6%	?	-14.3%	.	.	.
O=C1/C(=C\c2ccc(O)c(O)c2)Oc2cc(O)ccc21	?	.	-7.9%	20µM*	.	56.2µM*
CCOc1cc(/C=C2\SC(=S)N(N3CCOCC3)C2=O)ccc1O	-2.6%	-8.8%	-2.1%	i	.	.
CCOc1ccc(/C=C2\SC(=S)N(NS(=O)(=O)c3ccccc3)C2=O)cc1OC	-2.3%	-22.4%	0.7%	-6.0%	-13.2%	.
C#CCn1c(=NC(=O)c2ccc(S(=O)(=O)N3CCc4ccccc4C3)cc2)sc2cc(S(N)(=O)=O)ccc21	-0.1%	12.8%	-11.4%	-8.1%	6.9%	.	RECQ1 conf=-9.8%;ADP FP counter=?
Cn1c(N)c(C(=O)COC(=O)CC(NC(=O)c2ccccc2Cl)c2ccccc2)c(=O)n(C)c1=O (stereo unspecified)	-0.2%	-4.4%	-1.7%	-14.0%	7.6%	.	RECQ1 conf=7.6%;ADP FP counter=3.5%
COC(=O)Cn1c(=NC(=O)c2ccc(S(=O)(=O)N3CCc4ccccc4C3)cc2)sc2cc(OC)ccc21	11.6%	-1.9%	-2.7%	i	15.0%	.	RECQ1 conf=0.0%;ADP FP counter=9.7%
CNc1ccccc1	-3.6%	5.7%	.	15.7%	-3.6%	.
CCC(C(=O)N1CCN(c2cccc(Cl)c2)CC1)c1ccccc1 (stereo unspecified)	9.6%	-14.2%	-4.8%	25.1µM*	4.2%	-21.3%
CC(=O)c1c(C)oc2ccc(NS(=O)(=O)c3ccc(C)cc3)cc12	-2.4%[12.4 µM]	-3.7%	0.3%	.	.	.
O=C(Nc1nc2ccc(SC(F)F)cc2s1)c1ccc(NS(=O)(=O)c2ccc(F)c(F)c2)cc1	-9.0%	-30.9%	-18.6%	?	-12.0%	?
SMILES	APEX1 inh	WRN helicase inh	BLM helicase inh	RECQ1 inh-1	L3MBTL1 inh	RECQ1 inh-2	others
Cc1ccc(C(=O)N/N=C/c2cn(Cc3ccccc3)c3ccccc23)cn1	12.6%	-11.5%	-8.0%	-7.7%	?	.
O=C(NC(Cc1c[nH]c2ccccc12)C(=O)O)/C(=C/c1ccc2c(c1)OCO2)NC(=O)c1ccccc1 (stereo unspecified)	-5.4%	8.4%	-0.6%	-4.8%	.	.	RECQ1 conf=3.8%;ADP FP counter=?
COc1ccc(-n2c(C)cc(C=O)c2C)cc1Cl	1.3%	7.3%	-5.5%	-11.0%	-16.7%	.
CCCCn1c(NC(=O)c2ccccc2)nc2ccccc21	-2.3%	-17.8%	-7.3%	-3.7%	1.9%	.
Cc1ccc(C(=O)Nc2ccccc2C(=O)NC(Cc2c[nH]c3ccccc23)C(=O)O)cc1 (stereo unspecified)	-3.5%	-12.1%	-1.5%	i	5.1%	.	RECQ1 conf=14.0%;ADP FP counter=-12.0%
COCCCNC(=O)c1ccc2c3c(onc13)-c1ccccc1C2=O	?	22.4µM*	-6.5%	12.6µM*	-25.1%	50.1µM*
O=C1OC(c2ccccc2)(c2cc(Br)c(O)c(Br)c2)c2ccccc21 (stereo unspecified)	.	-13.2%	.	.	.	.
OC[C@@H]1O[C@@H](Oc2ccc(O)cc2)[C@H](O)[C@@H](O)[C@@H]1O	-4.1%	.	-1.5%	5.0%	.	.
O=C(O)CCC(=O)N1CCc2cc(S(=O)(=O)N3CCCCC3)ccc21	6.4%	1.4%	-3.0%	9.4%	2.4%	.	RECQ1 conf=-1.9%;ADP FP counter=11.6%
Cc1ccc(Oc2nc3ccccn3c(=O)c2/C=C(\C#N)C(=O)Nc2c(C)n(C)n(-c3ccccc3)c2=O)c(C)c1	1.9%	1.4%	-3.6%	-0.9%	-0.6%	.	RECQ1 conf=-2.3%;ADP FP counter=9.9%
COc1cc(/C=C(\C#N)c2nc3ccccc3s2)cc([N+](=O)[O-])c1O	?	?	?	?	-17.5%	35.5µM*
CCOc1ccc(C(c2c(O)cc(C)n(CCOC)c2=O)N2CCN(c3ccc(F)cc3)CC2)cc1 (stereo unspecified)	.	.	-1.0%	.	.	.
CC(C)C[C@H](NC(=O)[C@H](CC(C)C)NC(=O)[C@@H](Cc1c[nH]c2ccccc12)NC(=O)[C@H](Cc1ccccc1)NC(=O)[C@@H](Cc1c[nH]c2ccccc12)NC(=O)[C@H](CCC(N)=O)NC(=O)[C@H](CCC(N)=O)NC(=O)[C@@H]1CCCN1C(=O)[C@H](CCCCN)NC(=O)[C@@H]1CCCN1C(=O)[C@@H](CCCNC(=N)N)NC(=O)[C@@H]1CCCN1C(=O)CNC(=O)[C@H](CC(C)C)NC(=O)[C@H](CC(C)C)NC(=O)[C@H](Cc1ccc(O)cc1)NC(=O)CNC(=O)[C@H](C)NC(=O)[C@H](CO)NC(=O)[C@H](CC(N)=O)NC(=O)[C@H](CC(C)C)NC(=O)[C@@H](NC(=O)[C@H](Cc1c[nH]c2ccccc12)NC(=O)CN)[C@@H](C)O)C(N)=O	1.9%	.	-8.8%	-18.1%	.	.
Cc1cccc(C(=O)Nc2ccc(C(=O)/C=C/c3cccnc3)cc2)c1	3.3%	?	-14.8%	1.12µM*	-3.1%	?	RECQ1 conf=-7.8%[114 µM]
